MPTP inh = inhibitors of mitochondrial permeability transition pore; isolated mouse mitochondria, Ca2+ swelling absorbance, 30 min; inhibition, % at 10 µM; 360,000 tested, 1.4% active; AID 602449;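 active = inhibition of 50% or more, scaled per plate between neutral and stimulator controls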;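 note: 0% = DMSO wells given calcium and 100% = 1 mM EGTA wells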
Platelet DG rel = platelet dense granule release activity; human platelet-rich plasma, SFLLRN dense granule ATP release, luminescence; inhibition, %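 (compounds screened at 7.5 µM in platelet-rich plasma)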; 300,000 tested, 0.22% active; AID 1663;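 active = mean replicate score, as percent of positive control, at or above 50; inconclusive = mean below 50 but at least one replicate at or above 50; inactive = mean and every replicate below 50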
dFosB act-1 = mouse delta FosB homodimer activation. P13346. purified delta FosB, TAMRA-CDK5 oligo fluorescence polarization; percent of positive-control signal above neutral wells. activation, % at 25 µM. 340,000 tested, 0.99% active. AID 493131;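 active = mean activation above about 17%, with every replicate also reaching it, limit read from the data, passing the limit was not always enough; inconclusive = only one of the two conditions met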
Target sequence (P13346 whole entry, looked up): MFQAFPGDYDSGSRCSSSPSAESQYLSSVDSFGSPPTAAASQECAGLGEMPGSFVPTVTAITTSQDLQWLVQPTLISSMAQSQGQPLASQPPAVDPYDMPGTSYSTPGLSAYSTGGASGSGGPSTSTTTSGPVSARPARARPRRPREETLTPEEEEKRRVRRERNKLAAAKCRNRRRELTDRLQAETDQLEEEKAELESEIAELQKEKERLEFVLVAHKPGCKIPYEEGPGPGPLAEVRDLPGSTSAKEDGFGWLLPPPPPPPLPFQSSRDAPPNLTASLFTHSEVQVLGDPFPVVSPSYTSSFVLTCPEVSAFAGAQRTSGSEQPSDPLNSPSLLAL
HSF1 inhib = HSF1 inhibition | NIH3T3-HGL HSE-luciferase, MG132-induced, luminescence 8 h; stronger effect = lower value | activity change, negative = inhibition, % at 7.5 µM (by protocol) | 300,000 tested, 0.77% active;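 active = more than half of replicate wells show activity change below -50%, luminescence cut by over half; inconclusive = some wells, but at most half, below -50%; inactive = no replicate well below -50%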;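 note: luciferase reports HSF-1 transcriptional activity via heat shock element; 0% = median of DMSO wells and -100% = zero luminescence signal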
HSP90 refold inh = blocks HSP90-mediated luciferase refolding in reticulocyte lysate; Rabbit reticulocyte lysate, luciferase refolding luminescence, 3 h; inhibition, % at 5.6 µM; 290,000 tested, 0.91% active;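 active = inhibition above the screen-wide mean plus 3 SD, computed separately per campaign, cut at about 16% in these data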;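 note: 0% = DMSO wells and 100% = 60 µM geldanamycin wells; inhibitors lower the luminescence because luciferase stays unfolded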
HSF-1 act = increases HSF-1 driven luciferase reporter signal. NIH3T3-HGL HSF-1 luciferase reporter, MG132, 8 h; 100% = twice DMSO control signal. activation, % at 9 µM. 300,000 tested, 1.7% active. AID 504408;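 active = mean replicate activation of at least 50% with a set share of replicates each reaching 50%; inconclusive = only one of those two conditions met; inactive = mean below 50% and too few replicates reaching it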;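 note: 0% = median of the neutral control wells and 100% = twice that signal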
dFosB act-2 = activators of mouse delta FosB homodimer DNA binding; shares compounds with dFosB act-1; purified delta FosB, TAMRA-CDK5 oligo fluorescence polarization; normalised: neutral wells 0, positive control 100; activation, % at 24.9 µM; 2,400 tested, under 10 active;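 active = highest replicate activation at or above 34% and every replicate reaching that threshold; inconclusive = meets only one of the two criteria; inactive = meets neither criterion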;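 note: higher polarization means more probe DNA bound by delta FosB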
Active calls of the source: *; ? = inconclusive; . = no result given. In the library only some 4.9% were active in any assay of this set; here they are far more common.

SMILES	MPTP inh	Platelet DG rel	dFosB act-1	HSF1 inhib	HSP90 refold inh	HSF-1 act	dFosB act-2
CCn1c(SCC(=O)Nc2ccc(NC(C)=O)cc2)nc2c([nH]c3ccccc32)c1=O	1	6	39*	1	2	10	0
Cc1nn(Cc2ccccc2)c(Cl)c1/C=C/C(=O)OC(C(=O)NC(N)=O)C(C)C (configuration not stated)	-4	-2	50*	2	4	3	-1
Cc1cc2oc(C(=O)Nc3ccc(S(=O)(=O)Nc4nccs4)cc3)cc(=O)c2cc1Cl	5	-4	37*	10	-1	12	1
Cc1cccc(C)c1NC(=O)C1(C)CN(S(C)(=O)=O)CC(=O)N1Cc1cccc(F)c1 (configuration not stated)	0	.	.	.	.	.	.
COC(=O)C1N[C@@H]([C@@H](NC(=O)COc2ccccc2)C(=O)Nc2ccc(OC)cc2)SC1(C)C (some centres not stated)	-1	6	-3	-1	.	-1	.
Cc1ccc(/C=N/NC(=O)c2cc(C)oc2C)cc1	2	7	.	8	1	20	.
NC(=S)Nc1cnc2ccccc2c1	5	2	7	-2	0	-7	.
Cc1ccc(C(=O)NCC(=O)OCC(=O)Nc2ccccc2C#N)s1	-3	-1	-8	-10	4	-2	.
CCOc1ccccc1CNC(=O)CCNC(=O)Cn1ccc2ccccc2c1=O	-1	-7	23*	12	-2	-6	2
Cc1cc(C)c2cc(CN(CCN3CCCC3)C(=O)Nc3ccc(F)cc3)c(=O)[nH]c2c1	5	0	31*	-3	2	0	-8
Nc1nc2ccccc2n1/N=C/c1cccnc1	-1	-4	-4	0	7	1	.
CCOc1ccccc1NC(=O)C1C(c2ccccc2)C1(Cl)Cl (configuration not stated)	1	.	.	.	.	.	.
COc1cc(-c2nc(-c3ccc(NC(=O)c4ccc5c(c4)OCO5)cc3)no2)cc(OC)c1OC	-1	3	43*	-10	-4	6	3
CCOC(=O)c1c(C)[nH]c(C(=O)OCC(=O)Nc2ccccc2)c1C	0	.	27*	.	.	.	-1
COc1ccc2nc(NC(=O)c3cccc(-c4cc5ccccc5oc4=O)c3)sc2c1	1	9	44*	10	-1	3	0
Cc1ccc(NC(=O)C/C(N)=N/OC(=O)Nc2ccc(C)c(Cl)c2)cc1	10	.	-1	.	.	.	.
Cc1cccc(NC(=O)COc2ccc3c(c2)CCC3)n1	0	.	-8	.	.	.	.
CC1(C(=O)Nc2ccccc2)CCN1C(=O)Cc1ccc(-c2ccccc2)cc1 (configuration not stated)	8	.	.	.	.	.	.
C/C(=N\Nc1nc2ccccc2[nH]1)c1cc2ccccc2o1	16	21	-8	6	-3	30	.
Cc1ccccc1-n1nnnc1SCC(=O)c1c(N)n(C)c(=O)n(C)c1=O	0	0	23*	-1	1	-2	-1
CC(=O)N(CCc1ccccc1)c1ccc2c(c1)C1CC2CCN1C(=O)OCc1ccccc1 (configuration not stated)	0	.	.	.	.	.	.
Cc1ccc(NC(=O)Cn2nnc(-c3ccc4c(c3)OCO4)n2)cc1F	1	-3	23*	-4	-1	4	2
Cc1ccc(NC(=O)Cn2nc(-c3ccco3)ccc2=O)cc1Cl	-1	-3	78*	-4	7	4	0
COc1ccc(CCn2c(=N)c(C(=O)NCCN3CCOCC3)cc3c(=O)n4cccc(C)c4nc32)cc1OC	-1	-2	22*	4	-5	11	0
CCOc1cc(/C=N/NC(=O)c2ccc(CN3CCOCC3)cc2)ccc1OCc1ccccc1	1	10	21*	-18	0	-33	-4
SMILES	MPTP inh	Platelet DG rel	dFosB act-1	HSF1 inhib	HSP90 refold inh	HSF-1 act	dFosB act-2
CCOc1cccc(-c2cc(C(=O)N/N=C/c3ccc(OC)c(CN4CCOCC4)c3)c3ccccc3n2)c1	49	10	39*	6	5	3	3
Cc1c(NC(=O)c2cc(-n3cnnc3)ccc2Cl)cccc1-c1nc2ccccc2s1	-2	-11	31*	16	-1	30	-1
COc1ccccc1/C=C/C(=O)OCC(=O)NC1CC1	1	.	-1	.	.	.	.
Cc1nnc(N2CCOCC2)c2nn(-c3ccccc3)c(C)c12	0	3	6	-2	2	1	.
CCOC(=O)C(=C1Nc2ccccc2N1)n1c(-c2cccnc2)nc2ccccc21	0	.	.	.	.	.	.
CCN(CC(=O)Nc1cccc(F)c1)CC(=O)Nc1ccccc1OC	-1	7	-7	0	-2	9	.
O=C(NCc1ccc(F)cc1)C1CCC(CNS(=O)(=O)c2ccccc2)CC1 (configuration not stated)	0	8	2	3	0	17	.
CC(=O)Nc1ccc(NC(=O)CSc2nnc(NC(=O)Cc3ccc(F)cc3)s2)cc1	0	1	24*	-1	0	4	0
CCN(CC)c1ccc2cc(-c3nc4ccccc4n3C)c(=O)oc2c1	-1	5	-8	-15	2	-20	.
CCOc1ccc(NC(=S)NC(=O)/C=C/c2ccc(OC)c(OC)c2)c([N+](=O)[O-])c1	3	-5	25*	-33	0	-41	4
CCN(CC(=O)Nc1ccccc1C(F)(F)F)C(=O)c1ccccc1OCc1ccc(F)cc1	2	.	-11	.	.	.	.
CCN(CCc1ccccc1)c1ccc2c(c1)C1CC2CCN1Cc1ccccc1 (configuration not stated)	2	.	.	.	.	.	.
O=C(CCCCC(=O)NN=Cc1ccc(Cl)cc1)NN=Cc1ccc(Cl)cc1	1	.	25*	.	.	.	1
CN(NC(=O)c1ccc(Cl)cc1)c1nc(-c2ccccc2)nnc1C(F)(F)F	5	2	32*	-6	0	16	6
CCN(CC)CCN(C(=O)c1ccc(S(=O)(=O)N2CCCCC2)cc1)c1nc2cc3c(cc2s1)OCO3	-2	16	32*	-1	3	7	-1
O=C(N/N=C/c1ccccc1)c1n[nH]c2c1CCCC2	-1	3	7	18	5	41	.
COc1cc(OC)cc(C(=O)OC/C(O)=C(\C#N)c2nc3ccccc3[nH]2)c1	2	-1	40*	-1	3	0	4
O=C(NCCC1=CCCCC1)c1cc(S(=O)(=O)N2CCOCC2)c(Cl)cc1Cl	-2	-2	19*	-1	.	1	-3
O=C(CCc1nc2ccccc2c(=O)[nH]1)Nc1nnc(SCc2ccc(F)cc2)s1	-1	4	90*	-3	.	4	5
O=C(COC(=O)CSc1nnc(-c2ccc(Cl)cc2)o1)NCc1ccc2c(c1)OCO2	-2	6	24*	-18	0	-11	3
